# Measured values from the supplement of paper PMC7380943.
# Columns and labels:
# [1] = tested on: CLZ3 (HCA2 human fibroblast dual HR-NHEJ reporter); assay: NHEJ repair efficiency (GFP+ cells) relative to control (log10 fold); higher = more non-homologous end joining; conditions: 5 µM; doxycycline 0.5 ug/mL
# [2] = tested on: CLZ3 (HCA2 human fibroblast dual HR-NHEJ reporter); assay: HR repair efficiency (tdTomato+ cells) relative to control (log10 fold); higher = more homologous recombination; conditions: 5 µM; doxycycline 0.5 ug/mL
# 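For HR repair efficiency (tdTomato+ cells) relative to control in this document: compound given one day before doxycycline, which switches on I-SceI endonuclease expression to create double-strand breaks within the integrated reporter.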
# 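For NHEJ repair efficiency (GFP+ cells) relative to control in this document: compound given one day ahead of doxycycline, which switches on I-SceI endonuclease to cut the chromosomally integrated reporter and create DSBs.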
Structure (SMILES),NHEJ repair efficiency (log10) [1],HR repair efficiency (log10) [2]
c1cc2c(cc1O[C@H]1OC[C@H]3[C@@H]1CO[C@@H]3c1ccc3c(c1)OCO3)OCO2 [Sesamolin],0.101,0.22
C[C@@H]1O[C@@H](OC[C@H]2O[C@@H](Oc3cc(O)c4c(=O)cc(-c5ccc(O)cc5)oc4c3)[C@H](O[C@@H]3O[C@@H](C)[C@H](O)[C@@H](O)[C@H]3O)[C@@H](O)[C@@H]2O)[C@H](O)[C@H](O)[C@H]1O [Ligustroflavone],0.105,0.0603
O=C1c2c(O)cccc2C([C@@H]2O[C@H](CO)[C@@H](O)[C@H](O)[C@H]2O)c2cc(CO)cc(O)c21 (stereo partly specified) [Barbaloin],0.0217,0.119
"OC[C@H]1O[C@@H](Oc2c(O)cc(O)cc2/C=C/c2ccc(O)cc2)[C@H](O)[C@@H](O)[C@@H]1O [2,3,5,4'-Tetrahydroxy Stilbene 2-Ο-Β-D-Glucoside]",0.157,-0.0324
COc1ccc(/C=C/c2cc(O)cc(O[C@@H]3O[C@H](CO)[C@@H](O)[C@H](O)[C@H]3O)c2)cc1 [Desoxyrhaponticin],0.161,0.245
COc1cc(C[C@@H](CO[C@@H]2O[C@H](CO)[C@@H](O)[C@H](O)[C@H]2O)[C@H](CO[C@@H]2O[C@H](CO)[C@@H](O)[C@H](O)[C@H]2O)Cc2ccc(O)c(OC)c2)ccc1O [Secoisolariciresinol Diglycoside],0.00786,0.0805
C[C@@H]1C(=O)O[C@H](C)[C@H]1C[C@@H](O)[C@](C)(O)[C@H]1CC[C@@]2(O)C3=CC(=O)[C@@H]4C[C@@H](O)[C@@H](O)C[C@]4(C)[C@H]3CC[C@]12C [Cyasterone],0.00995,0.0455
COc1ccc([C@@H]2CC(=O)c3c(O)cc(O[C@@H]4O[C@H](CO)[C@@H](O)[C@H](O)[C@H]4O[C@@H]4O[C@@H](C)[C@H](O)[C@@H](O)[C@H]4O)cc3O2)cc1O [Neohesperidin],-0.0783,-0.11
CC(C)(O[C@@H]1O[C@H](CO)[C@@H](O)[C@H](O)[C@H]1O)[C@H]1Cc2cc3ccc(=O)oc3cc2O1 [Nodakenin],-0.0969,0.0112
C[C@H]1[C@H](OC(=O)CCC(=O)O)O[C@@H]2O[C@@]3(C)CC[C@H]4[C@H](C)CC[C@@H]1[C@@]24OO3 [Artesunate],-0.0268,-0.241
C[C@H](CCC(=O)O)[C@H]1CC[C@H]2[C@@H]3C[C@H](O)[C@@H]4C[C@H](O)CC[C@]4(C)[C@H]3CC[C@]12C [Hyodesoxycholic acid],-0.299,-0.322
COc1cc(-c2oc3cc(O)cc(O)c3c(=O)c2O[C@@H]2O[C@H](CO[C@H]3O[C@H](C)[C@@H](O)[C@H](O)[C@@H]3O)[C@@H](O)[C@H](O)[C@H]2O)ccc1O [Narcissoside; Isorhamnetin-3-O-β-D-rutinoside],0.0544,-0.0269
Oc1ccc2c(c1)OCO2 [Sesamol],0.111,0.234
COc1cc(C(=O)OCCCCNC(=N)N)cc(OC)c1O [Leonurine],-0.042,0.0155
COc1ccc(C(C)=O)c(O)c1 [Paeonol],0.076,0.17
OC[C@@H]1O[C@@H](OC[C@H]2O[C@@H](OC/C=C/c3ccccc3)[C@H](O)[C@@H](O)[C@@H]2O)[C@H](O)[C@H]1O [Rosarin],0.0801,0.118
CC1(C)[C@@H](O[C@H]2O[C@H](C(=O)O)[C@@H](O)[C@H](O)[C@H]2O[C@@H]2O[C@H](C(=O)O)[C@@H](O)[C@H](O)[C@H]2O)CC[C@]2(C)[C@H]3C(=O)C=C4[C@@H]5C[C@@](C)(C(=O)O)CC[C@]5(C)CC[C@@]4(C)[C@]3(C)CC[C@@H]12 [Monoammonium Glycyrrhizinate],0.137,-0.00605
CC(=O)CCc1ccc(O)cc1 [Raspberry Ketone],-0.163,-0.0897
